SMILES strings stand for the structures. Several values for one entry are separate records, joined by “and”; a condition that tells them apart may be missing. Equal values may be shown once. Inconclusive results are not listed. Activity calls are given as the source filed them. Calls follow the shape of the dose curve; as a rule, active = well fitted cell-killing curve with a large enough effect; inconclusive = small, poorly fitted or top-dose-only effect, or effect the other way; inactive = flat fitted curve, though single readings scatter.
% is scaled to controls: 0 for no effect and ±100 for the full control effect.

This experiment can be described thus: qHTS assay for cell viability of HEK293 cells (AID 743288). Also: nearly all actives have a fitted effect of over 50% in size. The note with it: ATP luminescence (CellTiter-Glo), 18 h, active compounds read low. The source says:
National Center for Advancing Translational Sciences [NCATS]
NIH Chemical Genomics Center [NCGC]
U.S. Environmental Protection Agency [EPA]
National Institutes of Environmental Health Sciences [NIEHS]
National Toxicology Program [NTP]
U.S. Food and Drug Administration [FDA]
The CellTiter-Glo Luminescent Cell Viability Assay (Promega, Madison, WI) is a homogeneous method to determine the number of viable cells in culture based on quantitation of the ATP present, which signals the presence of metabolically active cells. This cell viability assay was used to screen environmental chemicals in the Hek293 cell line.
Tox21 Assay Protocol Summary:
Cell viability after compound treatment was measured using a luciferase-coupled ATP quantitation assay (CellTiter-Glo viability assay, Promega, Madison, WI) in parental HEK293 cells. Total intracellular ATP content corresponds to the number of metabolically competent cells after compound treatment. The cells were dispensed at 2,000 cells/5 uL/well in 1,536-well white/solid bottom assay plates using a Flying Reagent Dispenser (Aurora Discovery, San Diego, CA). The cells were incubated a minimum of 5 h at 37 C, followed by the addition of 23 nL of compounds dissolved in DMSO, positive controls or DMSO only using a pintool work station (Kalypsys, San Diego, CA). The assay plates were incubated for 18 h at 37 C, followed by the addition of 5 uL/well of CellTiter-Glo reagent. After 30 min incubation at room temperature, the luminescence intensity of the plates was measured using a ViewLux plate reader (PerkinElmer, Shelton, CT).
(In qHTS, concentration-response curves come from the screen itself.)
In the case of `C[C@]12CC[C@@H]3c4ccc(O)cc4CC[C@H]3[C@@H]1CCC2=O`, the max response was -13% (inactive).

Turning to `Cc1cc2nc3c(=O)[nH]c(=O)nc-3n(C[C@H](O)[C@H](O)[C@H](O)CO)c2cc1C`, the max response is -6.02% (inactive).

As for `O=C1NS(=O)(=O)c2ccccc21`, the max response is 0.942% (inactive).

As for `COc1ccccc1O`, the max response is 2.42% (inactive) and 2.72% (inactive) and -4.36% (inactive).

For `CC1(C)[C@@H]2CC[C@@]1(C)C(=O)C2`, the max response was -3.96% (inactive).

Take `CC(CN1c2ccccc2Sc2ccccc21)N(C)C` (stereo not drawn): the max response is -10.5% (inactive).

On to `CNC(=O)Oc1ccc2c(c1)[C@]1(C)CCN(C)[C@@H]1N2C`, for which the max response was -7.46% (inactive).

As for `CC12CCC(CC1)C(C)(C)O2`, the max response was 4.94% (inactive).

For `CCCCC(CC)COC(=O)c1ccccc1O` (stereo not drawn), the max response is -7.63% (inactive).

With `CN(C)CCCN1c2ccccc2Sc2ccc(Cl)cc21`, the max response is -23.7% (inactive).

`NC(=O)c1ncn([C@@H]2O[C@H](CO)[C@@H](O)[C@H]2O)n1`: the max response is -7.49% (inactive).

Regarding `Nc1ccc(S(=O)(=O)Nc2nccs2)cc1`, the max response was -1.59% (inactive).

Turning to `O=C1O[C@H]([C@@H](O)CO)C(O)=C1O`, the max response was -2.8% (inactive) and 5.16% (inactive).

In the case of `O=S(=O)(O)NC1CCCCC1`, the max response was -0.923% (inactive).

Take `Oc1cccc(O)c1`: the max response was 11.8% (inactive).

As for `CC1=C(/C=C/C(C)=C/C=C/C(C)=C/C(=O)O)C(C)(C)CCC1`, the max response was -2.27% (inactive) and -2.67% (inactive).

For the compound `Cc1cc(CC(=O)O)n(C)c1C(=O)c1ccc(Cl)cc1`, the max response is 2.85% (inactive).

On to `NC(=O)N/N=C/c1ccc([N+](=O)[O-])o1`, for which the max response is -5.04% (inactive) and -17.6% (inactive).

With `NCCNCCNCCN`, the max response is -5.67% (inactive).

On to `NCCNCCNCCNCCN`, for which the max response was -15.2% (inactive) and 3.69% (inactive).

As for `CCCCOC(=O)c1ccc(O)cc1`, the max response is -12.8% (inactive) and -6.18% (inactive).

On to `CN(C)CCOC(C)(c1ccccc1)c1ccccn1` (stereo not drawn), for which the max response was -4.19% (inactive).

For the compound `CCCCCCCCCCCCOS(=O)(=O)O`, the max response was -2.66% (inactive) [middle of 4 runs].

In the case of `O=C1c2c(O)cccc2Cc2cccc(O)c21`, the max response was -1.66% (inactive).

Turning to `[Cl][In]([Cl])[Cl]`, the max response was 7.88% (inactive).

On to `C[C@]12C[C@H](O)[C@H]3[C@@H](CCC4=CC(=O)CC[C@@]43C)[C@@H]1CC[C@@H]2C(=O)CO`, for which the max response was -14.2% (inactive) and 1.25% (inactive).

With `CC(O)CN(CCN(CC(C)O)CC(C)O)CC(C)O` (stereo not drawn), the max response is -9.37% (inactive).

Consider `CN(C)CCC=C1c2ccccc2CCc2ccccc21`, for which the max response was -2.39% (inactive) and -37.1% (inactive).

Turning to `CC(O)COc1ccccc1` (stereo not drawn), the max response is 1.97% (inactive).

On to `Cc1cccc(Nc2cc(Cl)nc(SCC(=O)O)n2)c1C`, for which the max response is -9.34% (inactive).

Regarding `CCCc1c(OCCCCc2nn[nH]n2)ccc(C(C)=O)c1O`, the max response was -7.07% (inactive).

Take `CCOC(=O)c1ccc(O)cc1`: the max response is -3.62% (inactive).

As for `COc1ccc(Cl)cc1C(=O)NCCc1ccc(S(=O)(=O)NC(=O)NC2CCCCC2)cc1`, the max response is -4.82% (inactive).

The record behind these values is PubChem BioAssay (NCATS).
